# Experimental data reported in PubChem BioAssay (EPA / NIEHS).
# Records with an inconclusive call do not appear. A structure can be active in one record and inactive in another. Calls of active or inactive are those of the source. The calls were made as follows: active = hit-call score of the fitted dose curve at least 0.9, where 1 is the maximum; inconclusive = response in the unintended direction; inactive = score below 0.9.
# Read-out: Cytochrome P450 2B6 (Homo sapiens) (UniProt P20813)
# Assay: CLD_CYP2B6_24hr: CellzDirect (CLD) Gene Expression Assay for xenobiotic metabolism (CYP2B6) at 24 hours (AID 2283686)
# Protocol: CLD_24hr is a cell-based, multiplexed-readout assay that uses hepatocyte, a human liver primary cell, with measurements taken at 24 hours after chemical dosing in a 96-well plate.CLD_CYP2B6_24hr is one of 16 assay component(s) measured or calculated from the CLD_24hr assay. It is designed to make measurements of mRNA induction, a form of inducible reporter, as detected with chemiluminescence signals by Quantitative Nuclease Protection Assay (qNPA) technology.Data from the assay component CLD_CYP2B6_24hr was analyzed at the endpoint, CLD_CYP2B6_24hr, in the positive analysis fitting direction relative to DMSO as the negative control and baseline of activity. Using a type of inducible reporter, gain-of-signal activity can be used to understand changes in the reporter gene as they relate to the gene CYP2B6. Furthermore, this assay endpoint can be referred to as a primary readout. To generalize the intended target to other relatable targets, this assay endpoint is annotated to the cyp intended target family, where subfamily is xenobiotic metabolism.
# Human hepatocyte cultures were treated daily for two consecutive days with fresh dosing solutions containing appropriate concentrations of the 320 ToxCast chemicals (chemical identities were blinded to CellzDirect and other ToxCast collaborators), vehicle control (0.2% DMSO), and positive control inducers as summarized in Table 1. Due to the large number of treatment groups and chemicals examined, the ToxCast chemicals were divided into two groups (spanning two independent cultures of hepatocytes from separate donor preparations (Hu778: ToxCast plates 1 and 2; Hu776: ToxCast plates 3 and 4). Each preparation of human hepatocyte cultures was treated with respective vehicle control, medium only control, set of six positive controls/reference chemicals for the five hepatic receptor pathways, and a subset of eight of the ToxCast chemicals (indoxacarb, pyrithiobac-sodium, norflurazon, cyhalofop-butyl, methomyl, thiram, acetochlor, and propiconazole). These replicate data, coupled with internal replicates designed within the blinded ToxCast chemical library, provided additional data to evaluate interindividual differences between hepatocyte preparations and their potential impact on chemical profiles.Cell morphology and integrity were evaluated using phase-contrast microscopy as an indicator of hepatocyte cell health (Tyson & Green, 1987). Cultures for each treatment group (i.e., media, vehicle [0.2% DMSO], positive control inducers [multiple concentrations], and the ToxCast chemicals [multiple concentrations]) were observed and cell morphology was assessed relative to vehicle control cultures at each harvest time point (0, 6, 24, or 48 h). […] Images were evaluated at the conclusion of the study to assess changes in cell integrity and account for the effects of chemical exposure on uncharacteristic changes in concentration-dependent gene expression profiles. The results from these determinations of apparent cytotoxicity were annotated (yes/no) alongside the corresponding qNPA data for reference.At the conclusion of each treatment period, hepatocyte cultures (96-well) were washed with 1 volume of HBSS, lysed by addition of 25 ul ArrayPlate lysis buffer (HTG, Tucson, AZ), and 70 ul/well of Denaturation Oil, denatured by incubation at 95C for 10 min, and frozen at approximately -70C until analysis by nuclease protection assay (qNPA) (Roberts et al., 2007). For qNPA analysis, cell lysates were thawed at 50C for approximately 30 min, qNPA probes were added, and samples were incubated at 95C for 10 min to begin the detection process by denaturing the target RNA, dissociating the duplexes and secondary structure hybridization. At the conclusion of the hybridization period, S1 nuclease reagent was added to each sample to digest all nonprotected nucleotides at 50C for 60-90 min. […]
Compound,outcome,AC50
CCNc1nc(N)nc(Cl)n1,inactive,
CC1(C)C(C=C(Cl)Cl)C1C(=O)OCc1cccc(Oc2ccccc2)c1 (stereo not given),,7.12 µM (active)
CCCCOC(=O)[C@@H](C)Oc1ccc(Oc2ccc(C(F)(F)F)cn2)cc1,inactive,
N#CSCSc1nc2ccccc2s1,inactive,
CCCCOC(=O)C(C)Oc1ccc(Oc2ccc(C(F)(F)F)cn2)cc1 (stereo not given),inactive,
CCCN(CCC)C(=O)SCC,inactive,0.0274 µM (active)
CCOC(=O)NCCOc1ccc(Oc2ccccc2)cc1,,12.1 µM (active)
COC(=O)c1c(Cl)nn(C)c1S(=O)(=O)NC(=O)Nc1nc(OC)cc(OC)n1,inactive,
CCC(C)OC(=O)N1CCCCC1CCO (stereo not given),inactive,
CCOC(=O)C(C)Oc1ccc(Oc2cnc3cc(Cl)ccc3n2)cc1 (stereo not given),inactive,
O=C(O)C1(C(=O)Nc2ccc(Cl)cc2Cl)CC1,inactive,
CCN(CC)C(=O)c1cccc(C)c1,,20 µM (active)
CCCCCCC(C)OC(=O)COc1nc(F)c(Cl)c(N)c1Cl (stereo not given),inactive,
CCCN(CCC)c1c([N+](=O)[O-])cc(C(F)(F)F)c(N)c1[N+](=O)[O-],,4.48 µM (active)
CC(C)(C)[C@@H](O)[C@@H](Cc1ccc(Cl)cc1)n1cncn1,,2 µM (active)
O=C(Nc1ccc([N+](=O)[O-])cc1Cl)c1cc(Cl)ccc1O,inactive,
CCCCC(CC)COC(=O)c1ccccc1C(=O)O (stereo not given),,5.12 µM (active)
CSC(=O)c1cccc2nnsc12,inactive,
CCOC(=O)COc1cc(-n2ncc(C(F)(F)F)c(C)c2=O)c(F)cc1Cl,,6.56 µM (active)
CCN(Cc1c(F)cccc1Cl)c1c([N+](=O)[O-])cc(C(F)(F)F)cc1[N+](=O)[O-],,0.365 µM (active)

Compound,outcome,AC50
c1ccc2[nH]c(-c3cscn3)nc2c1,inactive,
COC(=O)CSc1cc(N=c2sc(=O)n3n2CCCC3)c(F)cc1Cl,,2.48 µM (active)
Oc1ccc(C(c2ccc(O)cc2)C(Cl)(Cl)Cl)cc1,inactive,
CCCCC(CC)CN1C(=O)C2C3C=CC(C3)C2C1=O (stereo not given),,9.04 µM (active)
Cc1nn(C)c(Oc2ccccc2)c1C=NOCc1ccc(C(=O)OC(C)(C)C)cc1,,20 µM (active)
C=CCOC(Cn1ccnc1)c1ccc(Cl)cc1Cl (stereo not given),,0.135 µM (active)
COC(=O)c1ccccc1S(=O)(=O)NC(=O)Nc1nc(OC(F)F)cc(OC(F)F)n1,inactive,
CCSC(=O)N(CC(C)C)CC(C)C,inactive,
COC(=O)c1cccc(C)c1S(=O)(=O)NC(=O)Nc1nc(OCC(F)(F)F)nc(N(C)C)n1,,4.98 µM (active)
COC(=O)c1ccc(I)cc1S(=O)(=O)NC(=O)Nc1nc(C)nc(OC)n1,inactive,
C#CCOC(=O)[C@@H](C)Oc1ccc(Oc2ncc(Cl)cc2F)cc1,,0.000411 µM (active)
CCCCOCCOCCOCc1cc2c(cc1CCC)OCO2,,1.9 µM (active)
CCCCCOC(=O)COc1cc(N2C(=O)C3=C(CCCC3)C2=O)c(F)cc1Cl,inactive,
COc1nc(C)nc(NC(=O)NS(=O)(=O)c2ccccc2OCCCl)n1,inactive,
CN(C)C(=O)Nc1ccc(Cl)c(Cl)c1,,2.49 µM (active)
COC(=O)c1ccc(CNS(C)(=O)=O)cc1S(=O)(=O)NC(=O)Nc1nc(OC)cc(OC)n1,inactive,
c1ccc(Nc2ccccc2)cc1,,6.82 µM (active)
CCCOC(=O)NCCCN(C)C,inactive,
CC(C)(c1ccc(O)cc1)c1ccc(O)cc1,inactive,
